Shown are actives, neighbours in structure and some others; about 2.8% of the full set was active somewhere.
GAA850 FXN act – frataxin GAA850 promoter activation; HEK293 lucGAA850 FXN promoter luciferase reporter, 24 h; percent of 10 µM SAHA response; activation, % at 6 µM; 360,000 compounds, 0.56% hits; AID 540364;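 active = activation above the average of all compounds screened plus 3 SD, cutoff fixed separately per campaign, cut at about 7.5% in these data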;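 also: 0% = DMSO wells and 100% = 10 µM SAHA wells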
esBAF inh – SWI/SNF esBAF complex inhibition; mouse ES cells, Bmi1-luciferase knock-in reporter, 24 h; 100% = twice the neutral-well signal; reporter increase, % at 12.5 µM; 350,000 compounds, 2% hits; in the data active = activation above about 40%; inconclusive = no clear call, values can overlap the other calls;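 also: 0% = median of the plate's neutral control wells and 100% = double that signal; a rise in the Bmi1 reporter signal indicates esBAF inhibition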
Wnt bcat act – Wnt/beta-catenin pathway activation. activation, % at 9.35 µM. Wnt/beta-catenin reporter cell assay, activator, plate reader. AID 743398. 300,000 compounds, 1.2% hits; in the data active = activation above about 30%, passing the limit was not always enough; inconclusive = no clear call, values can overlap the other calls;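 also: 0% = neutral control wells and 100% = positive control wells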
MITF TRPM1 HTS – increases MITF-driven TRPM1 promoter luciferase signal | SK-MEL-5 TRPM1-promoter luciferase, 24 h; % of positive control, neutral wells = 0 | activation, % at 12.5 µM | 300,000 compounds, 0.75% hits;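 active = mean activation of at least 80% with every replicate also reaching 80%; inconclusive = mean reaches 80% but some replicate falls short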;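 also: 0% = neutral control wells and 100% = parthenolide positive control wells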
* hit, by the source's call; ! = not confirmed by another sample.

Screening COc1cccc(C(=O)N2C[C@H]3[C@@H](c4ccccc42)[C@@H](CO)N3Cc2ccccc2Cl)c1 returned esBAF inh 2.
Screening C[C@@H]1CCCCO[C@@H](CN(C)S(=O)(=O)c2ccccc2)[C@@H](C)CN([C@@H](C)CO)C(=O)c2cc(NC(=O)CCC(F)(F)F)ccc2O1 returned esBAF inh 8.
Cc1ccc2nc(NC(=O)c3cccs3)sc2c1 was read as GAA850 FXN act -3, esBAF inh -50, Wnt bcat act 4 and MITF TRPM1 HTS -7.
For C=CCn1c(N)c(C(=O)Nc2ccc(C)cc2)sc1=S the results were GAA850 FXN act 3, esBAF inh 51* and MITF TRPM1 HTS 71.
Screening COc1ccc(NC(=O)N(C)C[C@H]2Oc3c(NC(=O)Nc4c(C)noc4C)cccc3C(=O)N([C@@H](C)CO)C[C@H]2C)cc1 returned esBAF inh -3.
Screening COc1ccc(NC(=O)/C=C/c2ccco2)cn1 returned GAA850 FXN act 5, esBAF inh 44*, Wnt bcat act inconclusive and MITF TRPM1 HTS 118*.
For Cc1cc(C)cc(-n2c(SCC(=O)NCc3ccco3)nc3ccccc3c2=O)c1 the results were GAA850 FXN act 7, esBAF inh 13 and MITF TRPM1 HTS -12.
For CO[C@@H]1CN(C)C(=O)c2ccc(NC(=O)c3ccno3)cc2OC[C@H](C)N(C(=O)C2CCC2)C[C@@H]1C the results were esBAF inh -3.
CCc1cnc(N2[C@H](CO)[C@@H](c3ccc(C#CC(C)C)cc3)[C@@H]2C#N)s1 was read as esBAF inh 15.
O=C(NCc1ccco1)c1cc(-c2cccc(Cl)c2)on1 was read as GAA850 FXN act 0 and MITF TRPM1 HTS 37.
Screening Cc1ccc(-c2csc(NC(=O)c3ccc(Br)cc3)c2C(=O)O)cc1 returned GAA850 FXN act 2, esBAF inh 43, Wnt bcat act 16 and MITF TRPM1 HTS 106*.
For CC(/C=N/NC(=O)Cc1cccs1)=C\c1ccccc1 the results were GAA850 FXN act 6 and MITF TRPM1 HTS 124*.
Screening CN1C(=O)c2cc(NS(C)(=O)=O)ccc2OC[C@@H]2O[C@@H](CC(=O)O)CC[C@@H]21 returned esBAF inh 4.
For COc1cccc(C(=O)Nc2ccc(NC(=O)C3CCCCC3)nc2)c1 the results were GAA850 FXN act -1, esBAF inh -5, Wnt bcat act 0 and MITF TRPM1 HTS 9.
O=C(c1cc(COc2ccc(F)c(F)c2)on1)N1CCSCC1 was read as GAA850 FXN act 4, esBAF inh 51*, Wnt bcat act 12 and MITF TRPM1 HTS 55.
For CC(=O)N(C)C[C@@H]1Oc2cc(C#CC3CC3)ccc2S(=O)(=O)N([C@H](C)CO)C[C@@H]1C the results were esBAF inh -4.
For Cc1nnc(NC(=O)c2ccc(N3CCCC3=O)cc2)s1 the results were GAA850 FXN act 3, esBAF inh inconclusive, Wnt bcat act 25 and MITF TRPM1 HTS 85*.
Screening O=C(c1cc(COc2cccc3cnccc23)on1)N1CCCC(CCCO)C1 (configuration not stated) returned GAA850 FXN act -7, esBAF inh -16, Wnt bcat act -5 and MITF TRPM1 HTS -26.
For CC(C)n1cnnc1SCC(=O)Nc1ccc(N2CCCCC2)cc1 the results were GAA850 FXN act 3, esBAF inh 4, Wnt bcat act 4 and MITF TRPM1 HTS 9.
Screening COc1cc2ccccc2cc1C(=O)Nc1nccs1 returned GAA850 FXN act 5, esBAF inh 76* and Wnt bcat act inconclusive.
Screening COc1cccc(/C=N/Nc2ncccc2[N+](=O)[O-])c1OC returned GAA850 FXN act -8 and Wnt bcat act 9.
Cc1ccccc1OCc1nc(-c2ccccc2)no1 was read as GAA850 FXN act 6 and MITF TRPM1 HTS 97*.
Screening C/C(=N\Nc1cccc2cccnc12)c1ccc(N)cc1 returned GAA850 FXN act 4, esBAF inh 64*, Wnt bcat act 2 and MITF TRPM1 HTS 16.
`Cc1ccc(-c2csc(NC(=O)COC(=O)c3cccc(S(=O)(=O)N4CCOCC4)c3)n2)cc1` gave Wnt bcat act 45*.
O=C(C[C@@H]1CC[C@@H]2[C@H](COC[C@H](O)CN2C(=O)Nc2ccc(Cl)c(Cl)c2)O1)NCc1ccc(F)cc1 was read as esBAF inh -6.
`Cc1cc(Br)ccc1OCc1nc(-c2cccnc2)no1` gave GAA850 FXN act 6, esBAF inh 85* and Wnt bcat act 38*.
For COc1cccc(C(=O)Nc2ccc3c(c2)OC[C@@H](C)N(CCc2ccccc2)C[C@@H](C)[C@H](OC)CN(C)C3=O)c1 the results were esBAF inh 64*.
For O=C(CCN1C(=O)c2ccccc2C1=O)N1CCOCC1 the results were GAA850 FXN act 2, esBAF inh -7, Wnt bcat act -3 and MITF TRPM1 HTS 5.
`CC(=O)Nc1ccccc1C(=O)C(=O)Nc1ccccc1` gave GAA850 FXN act 2, esBAF inh 35*, Wnt bcat act 3 and MITF TRPM1 HTS -2.
Screening O=c1[nH]c2ccccc2nc1CCc1ccccc1 returned GAA850 FXN act 6, Wnt bcat act 31* and MITF TRPM1 HTS 78.
`COc1cc(O)cc(/C=C/c2ccccc2)c1` gave GAA850 FXN act 2, esBAF inh 51*, Wnt bcat act -3 and MITF TRPM1 HTS 79.
Screening O=C(Nc1sc2c(c1C(=O)O)CCC2)c1ccccc1 returned GAA850 FXN act -2, esBAF inh 53*, Wnt bcat act inconclusive and MITF TRPM1 HTS 7.
Screening CN1[C@@H]2c3ccc(-c4cncnc4)c(=O)n3C[C@@H]2[C@@H](CO)[C@@H]1C(=O)N1CCc2ccccc2C1 returned esBAF inh 5.
O=C(C1CC12CCCC2)N1CCC(CO)(Cc2ccccc2Cl)CC1 (configuration not stated) was read as GAA850 FXN act 0, Wnt bcat act 56* and MITF TRPM1 HTS 5.
Screening Cc1nc(N)sc1-c1csc(N(C)c2ccc(O)cc2)n1 returned GAA850 FXN act 7, esBAF inh 43*, Wnt bcat act -3 and MITF TRPM1 HTS 38.
Screening COc1ccc(-c2cc(C(=O)Nc3cc(OC)cc(C(=O)Nc4cccc(C(F)(F)F)c4)c3)[nH]n2)cc1 returned GAA850 FXN act -1, esBAF inh 48*!, Wnt bcat act -2 and MITF TRPM1 HTS 9.
O=C(O)/C=C/c1ccc(O)cc1 was read as GAA850 FXN act 1, esBAF inh -2, Wnt bcat act -2 and MITF TRPM1 HTS -7.
Cc1noc(C)c1NC(=O)Nc1ccc2c(c1)C(=O)N([C@@H](C)CO)C[C@H](C)[C@@H](CN(C)Cc1ccc(C(=O)O)cc1)OCCCC[C@H](C)O2 was read as esBAF inh 3.
For O=C(NC1CCCCC1)c1cc2cc(Br)ccc2o1 the results were GAA850 FXN act 4, esBAF inh 56* and Wnt bcat act -1.
COc1ccc(NC(=O)N2CCCC(c3nc(-c4ccc(OC)cc4)no3)C2)cc1 (configuration not stated) was read as GAA850 FXN act 3, esBAF inh 21, Wnt bcat act 20 and MITF TRPM1 HTS 2.
For O=C(C[C@@H]1CC[C@H]2[C@@H](COC[C@@H](O)CN2C(=O)c2ccncc2)O1)NCc1ccc(-c2ccccc2)cc1 the results were esBAF inh 3.

From PubChem
